# The supplement of paper PMC12632987
# T1: USP38, Q8NB14
# T1 chain: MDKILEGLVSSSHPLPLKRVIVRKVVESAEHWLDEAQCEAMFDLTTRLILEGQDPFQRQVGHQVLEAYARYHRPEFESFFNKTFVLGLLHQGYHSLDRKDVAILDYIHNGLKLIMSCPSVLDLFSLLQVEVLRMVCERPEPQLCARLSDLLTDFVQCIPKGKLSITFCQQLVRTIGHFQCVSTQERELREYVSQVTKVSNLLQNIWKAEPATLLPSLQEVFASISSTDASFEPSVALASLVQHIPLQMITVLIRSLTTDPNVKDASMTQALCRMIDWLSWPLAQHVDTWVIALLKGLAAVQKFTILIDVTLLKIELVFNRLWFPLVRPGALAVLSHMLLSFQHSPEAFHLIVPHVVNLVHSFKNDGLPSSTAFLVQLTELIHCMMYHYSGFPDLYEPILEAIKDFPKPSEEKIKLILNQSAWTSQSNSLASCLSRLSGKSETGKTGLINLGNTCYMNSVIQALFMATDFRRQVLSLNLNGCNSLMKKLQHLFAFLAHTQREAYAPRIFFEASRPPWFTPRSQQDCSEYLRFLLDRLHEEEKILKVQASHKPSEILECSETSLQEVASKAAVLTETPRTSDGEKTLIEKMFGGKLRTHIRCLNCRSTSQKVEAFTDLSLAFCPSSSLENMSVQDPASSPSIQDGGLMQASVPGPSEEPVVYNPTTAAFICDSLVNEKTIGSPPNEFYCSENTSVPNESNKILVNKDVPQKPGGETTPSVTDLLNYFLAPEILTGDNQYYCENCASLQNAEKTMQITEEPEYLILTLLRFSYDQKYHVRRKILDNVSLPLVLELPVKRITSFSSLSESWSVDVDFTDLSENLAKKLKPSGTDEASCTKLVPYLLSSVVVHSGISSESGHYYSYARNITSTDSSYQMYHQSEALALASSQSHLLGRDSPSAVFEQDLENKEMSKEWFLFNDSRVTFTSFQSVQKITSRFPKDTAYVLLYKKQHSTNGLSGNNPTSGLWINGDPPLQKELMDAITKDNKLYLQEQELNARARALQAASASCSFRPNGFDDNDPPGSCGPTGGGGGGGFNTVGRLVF
# B1: usp_38_diff_out_1_153_29 (protein)
# chain: SELEELKARVEKITKEAEALKKEAEKLIADGTATREKVDALADKLGALAVELREIKSKAAESGEYYKKLKPLFDKAEAALNEAVDALNRAATLVFEREAA
# B2: usp_38_diff_out_1_147_14 (protein)
# chain: SAADEADAAAQAEIDERLRRFARESLDDFEANRDRYSPDRATVALGGLITTAIELGDRELLLRAAALLLKDPAVRAAVLARLDPAARAAFEEAEAEVRAA
# B3: usp_38_diff_out_1_162_38 (protein)
# chain: ELEELLKEAEEAIERARELLERAEEAFAAGDLETAERLLREAADELGRAAQLLREARRLLRELPPEEREKYRERLEELERELDELIDRYTALATEVFLAR
# B4: usp_38_diff_out_1_101_9 (protein)
# chain: MEAELAAAKAAFDAAAAALLKAAEDALAKIKAEGTPEQAAEMERHLAAIKSFIADSRKTLEEIAEQDKEAAIEFANAATTVLNILTAEVKEETARLLAKA
# B5: usp_38_diff_out_1_162_40 (protein)
# chain: ELEEVLREAREAIERARELLERAKEALEEGRLEEAERLLDEAADELGRAARLLREARRLLRELPPEEREKYREELEKLERELRELIDEYTELAREVFLRR
# B6: usp_38_diff_out_1_162_41 (protein)
# chain: DIEKVLEQAQKALEEAEKLLKEAEKALKEGDLEEAEKYIRKAWDKLGQLAQLLREARRLLRELSPEERKKYREQLDKLEAKADELIDRLVKLEKEVFLKK
# B7: usp_38_diff_out_1_153_31 (protein)
# chain: SELEELRERIERLTREARELEREARELIESGEATREKVDELADRLGRLAVELRELRSKAAESGEYYKELKPLFEEAEEALNRAVDALNEAGRLVFEREAE
# B8: usp_38_diff_out_1_153_36 (protein)
# chain: SELDELKARLDAITAEANALKAEINAAIEAGTMTREQVDAAWDRLGALAKELAEIRAKAAEKPELYPQLKPAIDAATAALNAAIDALNEAARLVFLREAE
# B9: usp_38_diff_out_1_153_30 (protein)
# chain: SELEELEKEIKKITEEAKKLKKEAEELIKSGKATREKVDKLADELGKLAVRLREIRSKAAESGDYYKKLKPLFKEAEKALNEAVDALEKAGRLVFEKEAE
# B10: usp_38_diff_out_1_153_33 (protein)
# chain: SKLEELKARVEALTAEAKALEKEAKALIESGKATREKVDALADRLGALAVELRELRSEAAESGEYYKELKPLFDEANAALDAAVDALEKLGRLVFEKEAE
# B11: usp_38_diff_out_1_153_17 (protein)
# chain: SRLEELKKRLEEILEEAKRLKEEIERLIAEGTMTREKVDEYADRLGKLAVEFREIRAEAAEDPEIYKELKELFKETEKALNEAVDALERAGRLVFLREAE
# B12: usp_38_diff_out_1_153_22 (protein)
# chain: MKEEELEKKVEEIKKKAKELLKEAKKLLESGKATREEVDKLADELGKLAVELRELRSEAAEDEEVYKKLKEKFKEAEKALNEAVDALNEAARRVFLKEAE
# B13: usp_38_diff_out_1_162_43 (protein)
# chain: DVEKVLEQAKELLEKAEKKIKEAEKALKEGKLEEAEKYLDEAWELLGQLAKLLREARRLRRELDPERQAEVTKKLKELNEKANKLIDKLTKLEEEVFLKK
# B14: usp_38_diff_out_1_153_20 (protein)
# chain: SRLEELRKELEEILEEAKRLRDEIERLIAEGRMTRELVDRYADRLGELAARFREIRAELADDPEAYKELRPLLKETQAALDAAVDALERAGRLVFLREAE
# B15: usp_38_diff_out_1_162_37 (protein)
# chain: RAEELLERLREHTERLRRLVEEAKRRLDTLSAEELRAMADELADAIAETDELIREARRLMVDLDPERREEARRAIEEARRAADEAVEVYEQLVLRSIELE
# B16: usp_38_diff_out_1_153_23 (protein)
# chain: MKEEELRKRLEEIKKKAEELKKEAEALLKSGNATREKVDALADKLGALAVELRELKALAAQDPEVYKALKPLFKETEKALNEAVDALNEAARQVFLKEAE
# B17: usp_38_diff_out_1_153_21 (protein)
# chain: SELEELKKELEEILEEAKKLKEEIEKLIKEGKMTLEKVDKLADELGRLSKRFREIRSKAAENPEYYEKLKELFKETEEELNKAVDALNEAGRLVFLKEAE
# B18: usp_38_diff_out_1_153_28 (protein)
# chain: SKLEELKKRVEEITKEAKELKKEAEKLIKSGKATLEKVEELADKLGKLSVELREIRSEAAEDEEYYKELKPLFKEAEKALNEAVDALEKAGRLVFEKMAE
# B19: usp_38_diff_out_1_153_16 (protein)
# chain: SELEKMKEELEKILEEAKKLKEEIEKLIKEGKMTREKVDKYADELAELAKRFRELRSKAAENPEYYKELKELFKETLKALNEAVDALTKAAEQVFLKEAE
# B20: usp_38_diff_out_1_153_34 (protein)
# chain: SRLEELRKRVEEITKRAKELKKRAEELIESGEATLEKVDELADELGRLAVELREVRSEAAEDGDYYRELKPLFDEAEKALNEAVDALNEAGRLVFLKEAE
# B21: usp_38_diff_out_1_153_24 (protein)
# chain: VKLEELKKRVEEITKRAKELKKEAEELLKSGNATREEVDRLADELGRLAVELRELRSIAAEDEEVYKALKPLFKEANEALDEAVDALNEAGRRVFLKEAE
# B22: usp_38_diff_out_1_153_32 (protein)
# chain: SELEELKKKVEEITKKAKELKKEAEKLIADGTATLEKVDALADELGALAVELREIRSKAAESGDYYKKLKPLFDEANAALNEAVDALNRAGTLVFEREAE
# B23: usp_38_diff_out_1_162_42 (protein)
# chain: KLEELLEQAKRALAEAEELLERAEEALAAGRLEEARRYLDRAWDALGRLAQLLREARRLLRELSPEEREKARKQLKELEARADELIDRLVELEREVFLRE
# B24: usp_38_diff_out_1_153_26 (protein)
# chain: SELEKLEKEIKKITEEAKKLKEEAEKLIEDGTATREKVDELADRLGKLAVELREIRSKAAESGDYYKKLKPLFEEAEKALNEAVDALNKAGTLVFEKEAE
# B25: usp_38_diff_out_1_147_13 (protein)
# chain: SAADEADREAEAEAREKLRRFAWESLEELEKNRDKLSLDRLTIGAGGLLVVALELGDEELLLRVAALLLEDPEVLARVRARLSPEERARLEAAVARVRAA
# B26: usp_38_diff_out_1_162_39 (protein)
# chain: RLEELLEEARRAIEEARRLLEEAERAFKAGDLEEARRLLDRAADALGRAAQLLREARRLMRDLPPEEREKVREELDRLEEELDRLIDRYTELATRVFLAE
# B27: usp_38_diff_out_1_153_27 (protein)
# chain: SELEELKKKIEEITKEAEKLKKEAEKLIKDGTATREKVDELADKLGKLAVELREIRSKAAESGEYYKKLKPLFKKAEKALNEAVDALNKAATLVFEKEAE
# B28: usp_38_diff_out_1_153_19 (protein)
# chain: SELEELKKELEKIKEEAKKLKEEIEKLIKEGKMTREKVDEYADKLGELAKRFREIRSKLAQNPEAYKELKELLKETEKELNEAVDALNEAGRLVFLKEAE
# B29: usp_38_diff_out_1_153_18 (protein)
# chain: SRLDELRARLERILAEARELKAEIKALIEAGTMTREKVEEYADRLAALAAEFREIRAEAAEDPAAYAALRPLFRETQAALDEAVDALEEAGRLVFEREAE
# B30: usp_38_diff_out_1_153_25 (protein)
# chain: SELEELKKKVEEIKKEAEKLKKEAEELIKSGEATREKVEELADKLGKLSVELREIRSKAAESGEYYKELKPLFKEAEEALNEAVDALEKAAREVFLKEAE
# B31: usp_38_diff_out_1_153_35 (protein)
# chain: SELDKLKAELADITAKANALKKEIEAAIKAGTMTREKVDAAWDELGALAKRLAEIRSKAAENPELYPKLKADIDAANAALDAAIDALNEAATKVFLKEAE
# B32: usp_38_diff_out_1_147_15 (protein)
# chain: SPADEADAEAEAEARERLREFARESLDELEANRDRLSLDRRVTQAGGLFTIAVELGDRELLLRVAALLLEDPEALAAVRARLSPEERAALEAAVAEVRAA
# Molecular target: T1, USP38, Q8NB14
# Experiment: median log2 fold change of GCK-ALFA target abundance (FLAG IP / Myc IP barcode read proportion) (log2 ratio); each designed protein is fused to an ALFA-tag nanobody in HEK293 cells to bring the named protein to FLAG-tagged glucokinase (GCK); Myc marks an untargeted standard; higher = target protein stabilised (more abundant)
# Conditions: target protein: 3xFLAG-MCP-GCK-ALFA reporter; HEK293 landing pad (RPLP)
# Outline: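 HEK293 landing-pad cells received a recombined binder library fused to the ALFA nanobody and were induced with 2 μg mL^−1 doxycycline, then transfected with a plasmid encoding a FLAG-tagged target and a Myc-tagged standard. Lysates were collected after 48 h for anti-FLAG and anti-Myc immunoprecipitation, and the circular RNA barcodes were reverse transcribed, amplified and sequenced. Target abundance for each binder is the median log2 ratio of FLAG to Myc barcode read proportions. Barcodes had to reach a proportion of at least 10^−7 in both replicates, each binder needed at least 3 barcodes per replicate, a pseudocount of 10^−6 was applied, and the two replicates were pooled.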
row,Binder,median log2 fold change
1,B1,-0.161
2,B2,0.247
3,B3,0.219
4,B4,-0.957
5,B5,-0.209
6,B6,-0.214
7,B7,0.15
8,B8,0.22
9,B9,-0.0674
10,B10,0.179
11,B11,-0.168
12,B12,0.146
13,B13,-1.34
14,B14,-0.0906
15,B15,0.216
16,B16,0.0874

row,Binder,median log2 fold change
1,B17,0.358
2,B18,-0.31
3,B19,-0.51
4,B20,0.122
5,B21,0.085
6,B22,-0.165
7,B23,-0.0981
8,B24,0.457
9,B25,-1.17
10,B26,0.185
11,B27,0.0209
12,B28,-0.00147
13,B29,0.0475
14,B30,-0.027
15,B31,0.136
16,B32,0.0346
